Screens from PubChem.
TRPV1 potentiator – human TRPV1 potentiation; Q8NER1; TRPV1-expressing cells, Fluo-8 calcium influx, capsaicin EC20 potentiation; potentiation, % at 8.33 µM; 320,000 compounds, 0.02% hits; AID 540277; in the data active = potentiation above about 80%; inconclusive = between about 30% and that limit
Target sequence (Q8NER1 whole entry, looked up): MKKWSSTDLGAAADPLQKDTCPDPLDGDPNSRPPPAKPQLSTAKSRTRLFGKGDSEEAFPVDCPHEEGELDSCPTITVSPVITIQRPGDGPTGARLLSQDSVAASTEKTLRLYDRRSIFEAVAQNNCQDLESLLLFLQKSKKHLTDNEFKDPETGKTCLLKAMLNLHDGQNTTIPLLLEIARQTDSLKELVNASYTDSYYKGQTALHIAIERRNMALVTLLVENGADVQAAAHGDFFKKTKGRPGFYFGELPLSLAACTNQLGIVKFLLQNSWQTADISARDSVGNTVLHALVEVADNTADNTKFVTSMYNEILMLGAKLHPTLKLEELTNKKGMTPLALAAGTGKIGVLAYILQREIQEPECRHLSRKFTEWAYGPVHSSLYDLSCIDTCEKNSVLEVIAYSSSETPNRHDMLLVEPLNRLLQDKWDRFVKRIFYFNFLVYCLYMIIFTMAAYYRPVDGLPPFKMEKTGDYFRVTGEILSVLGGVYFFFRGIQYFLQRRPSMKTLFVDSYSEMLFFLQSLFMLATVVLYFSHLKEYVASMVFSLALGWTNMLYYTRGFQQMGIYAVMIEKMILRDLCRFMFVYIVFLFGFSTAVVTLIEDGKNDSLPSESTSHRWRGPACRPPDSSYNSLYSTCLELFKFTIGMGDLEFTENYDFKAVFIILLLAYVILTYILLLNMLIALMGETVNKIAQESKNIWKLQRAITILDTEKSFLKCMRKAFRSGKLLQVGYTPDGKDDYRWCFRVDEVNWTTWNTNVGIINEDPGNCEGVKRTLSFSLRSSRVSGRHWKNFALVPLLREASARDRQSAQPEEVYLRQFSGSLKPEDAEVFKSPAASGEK
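TRPV1-expressing cells were cultured overnight at 35.5C and loaded with Fluo-8 calcium dye for 40 to 90 min at room temperature. After a 10 s baseline, compound was added and calcium influx was read kinetically for 3 min (ex 480/em 520 nm).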
KCNH2 3.1 block – KCNH2 3.1 (human) potassium channel inhibition | activity change, % (tested at about 1.8 µM) | 340,000 compounds, 0.95% hits | U2OS KCNH2 3.1, thallium flux FluxOr; active compounds read low;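 active = maximum activity change below -70%; inconclusive = maximum activity change from -70% to -50%; inactive = maximum activity change above -50%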;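 also: thallium influx rate constant from kinetic fluorescence after stimulation buffer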
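Channel expression came from 3.1 mutant virus (1.77 x 10^8 /mL) applied to suspended U2OS cells for 4 h. Flux was tracked with FluxOr dye plus Red40 quencher, and kinetic rate constants normalized to controls.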
TRPV1 agonist – human TRPV1 agonism; Q8NER1; TRPV1-expressing cells, Fluo-8 calcium influx, agonist mode; activation, % at 8.33 µM; 320,000 compounds, 0.19% hits; in the data active = activation above about 80%; inconclusive = between about 30% and that limit
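Cells expressing TRPV1 were dye-loaded with Fluo-8 and read kinetically: 10 s baseline, 3 min after compound (agonist portion), then 2 min after EC20 capsaicin (allosteric enhancer portion). Calcium-bound dye fluorescence at 480/520 nm.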
MBNL1-CUG inh – inhibitors of human MBNL1 binding to CUG repeat RNA; Q9NR56; TR-FRET MBNL1-His/biotin-(CUG)12 binding, 665/545 ratio; Potency, µM (series often up to 57.5 µM), usual class: inhibitors; 280,000 compounds, 0.036% hits; active = well fitted inhibition curve with a large enough effect in the signal ratio, with a control signal flat, not every such curve was filed as active; inconclusive = small, poorly fitted or top-dose-only effect, or effect the other way, or a change in a side signal; inactive = no such curve, though single readings can be large or run the other way; the % refers to the signal ratio
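TR-FRET between His-tagged MBNL1 and biotin-(CUG)12 RNA, detected with Tb anti-His antibody (0.055 ng/ul) and streptavidin-XL665 (5 nM), 60 min at room temperature. Compounds titrated 92 nM to 58 uM; 665/545 nm ratio normalized to buffer and complex controls.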
KCNH2 WT inh – inhibitors of human wildtype KCNH2 potassium channel; Q12809; U2OS, BacMam KCNH2, thallium flux FluxOr; active compounds read low; activity change, % at 1.84 µM; 340,000 compounds, 0.37% hits; AID 720551;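 active = maximum activity change below -70%; inconclusive = maximum activity change between -70% and -50%; inactive = maximum activity change above -50%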
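U2OS cells were transduced with wild-type KCNH2 virus (2.03 x 10^8 / mL) for 4 h at room temperature, then cultured overnight at 37 C. Thallium flux was read with FluxOr dye. Rate constants were normalized to DMSO controls.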
Large screens that a line does not name were inactive. Sampled rows, rich in hits. Any-hit rate of the full collection: about 1.3%.

CCN1CCN(C(c2cccs2)C(C)NS(=O)(=O)c2ccccc2)CC1 (configuration not stated)	none
Cc1ccc(N2C(=O)c3ccc(C(=O)N4CCN(c5ccc(C)c(C)c5)CC4)cc3C2=O)cc1	none
CC(C)(C)c1ccc(/C=N/NC(=O)c2ccccn2)cc1	TRPV1 agonist 83
O=c1[nH]nc(-c2ccccc2)c2ccccc12	KCNH2 3.1 block -113
CN(C)c1ccc2c3c(ccc(N(C)C)c13)C(=O)OC2	none
CN(C)C(CNc1ncnc2sc3c(c12)CCCCC3)c1ccco1 (configuration not stated)	none
Cc1ccc(NC(=O)CSc2ccc(C(N)=O)cc2[N+](=O)[O-])cc1C	KCNH2 3.1 block -78
O=C(NCCC1=CCCCC1)c1ccc(Cl)c(S(=O)(=O)N2CCCCC2)c1	TRPV1 agonist inconclusive
COc1ccccc1C(=O)Nc1ccnn1C1CCN(CC2CC=CCC2)CC1 (configuration not stated)	KCNH2 3.1 block -80
FC(F)(F)c1cc(-c2ccco2)nc(-n2nc(C(F)(F)F)cc2C2CC2)n1	KCNH2 3.1 block -143
COCCn1nnnc1CN1CCSCC1	none
O=C(CCC(=O)N1CCOc2ccc(Cl)cc21)NCCCN1CCC(Cc2ccccc2)CC1	KCNH2 3.1 block -80
Cc1cccc(-c2cc3nc4c(c(NCc5ccco5)n3n2)CCCC4)c1	KCNH2 3.1 block -83, TRPV1 agonist inconclusive, KCNH2 WT inh inconclusive
COc1ccc(CCNC(=O)COC(=O)c2cc(OC)c(OC)cc2OC)cc1OC	none (no result: MBNL1-CUG inh)
Cc1ccccc1OCC(O)CN1CCN(C)CC1 (configuration not stated)	none
COc1ccc(OCC(=O)NCCC2=CCCCC2)c([N+](=O)[O-])c1	none (no result: KCNH2 WT inh)
CCOc1ccc(C(C)NC(=S)NCc2ccc(F)cc2)cc1 (configuration not stated)	TRPV1 agonist 86.5
CC(C)C(=O)Nc1nnc(SCC(=O)NCC2CCCO2)s1 (configuration not stated)	KCNH2 3.1 block -85 (no result: MBNL1-CUG inh)
CO/N=C/c1ccc(N2CCN(C(=O)c3ccc(F)cc3)CC2)c([N+](=O)[O-])c1	KCNH2 3.1 block -102.2, MBNL1-CUG inh inconclusive
CC(NC(=O)CN1c2cccc3cccc(c23)S1(=O)=O)c1ccc(S(N)(=O)=O)cc1 (configuration not stated)	none (no result: MBNL1-CUG inh)
O=C1c2cccnc2C(Nc2ccc(Br)cc2)N1Cc1cccs1 (configuration not stated)	TRPV1 agonist 84
Cn1c(=O)c([N+](=O)[O-])c(NCc2ccc3c(c2)OCO3)c2ccccc21	MBNL1-CUG inh inconclusive
CCn1c(O)c(N=NC(=O)CNC(=O)/C=C/c2ccccc2)c2ccccc21	TRPV1 potentiator inconclusive, MBNL1-CUG inh inconclusive
O=C(c1cccc(C(F)(F)F)c1)C1CCCN(Cc2cccn2-c2ccccn2)C1 (configuration not stated)	KCNH2 3.1 block -109, KCNH2 WT inh inconclusive
CC(C)CC(=O)NNC(=O)c1ccc(Cl)cc1	KCNH2 WT inh -74.5
N#CC1=C(N)NC(SCC(=O)Nc2ccc(Br)cc2)=C(C#N)C12CCCCC2	KCNH2 WT inh -146
COC(=O)C1=C(C(=O)OC)[C@@H]2Nc3ccccc3[C@@]23C[C@@H](C(=O)OC)N(C(=O)c2ccc(Br)cc2)C3=N1	KCNH2 3.1 block -114
COc1cc2c(cc1OC)C(C1(O)CCCCC1)NCC2 (configuration not stated)	none
CCOc1ccc(Br)cc1S(=O)(=O)Nc1ccc(C(=O)OCC(=O)Nc2ccc(C#N)cc2)cc1	KCNH2 3.1 block -93
O=C(CSc1nc2ccccc2c(=O)n1CCCN1CCOCC1)Nc1ccc(Br)cc1	KCNH2 3.1 block inconclusive (no result: TRPV1 potentiator, TRPV1 agonist, MBNL1-CUG inh)
CC1CCN(C(=O)c2ccc([N+](=O)[O-])o2)CC1	KCNH2 3.1 block -72, MBNL1-CUG inh inconclusive
CS(=O)(=O)N1CCC(C(=O)Nc2ccc(Cl)cc2Cl)CC1	KCNH2 3.1 block -71 (no result: TRPV1 potentiator, TRPV1 agonist, MBNL1-CUG inh)
Cc1ccsc1C(=O)Nc1ccc(S(=O)(=O)N2CCOCC2)cc1	none (no result: MBNL1-CUG inh)
COC(=O)c1sccc1NC(=S)N(C)C1CCCCC1	none
Cc1nn(C)c(C(=O)Nc2ccc(S(=O)(=O)NC34CC5CC(CC(C5)C3)C4)cc2)c1Br	TRPV1 potentiator 81
COc1ccc(-c2nc3cc(C)ccn3c2NCc2ccc3c(c2)OCO3)cc1	KCNH2 3.1 block -81, TRPV1 agonist inconclusive, KCNH2 WT inh -83
OCC1(CCc2ccccc2)CCN(C/C=C/c2ccccc2)CC1	KCNH2 3.1 block -107, KCNH2 WT inh -135
O=C(NCC(c1ccco1)N1CCCC1)c1ccc(Cl)c(S(=O)(=O)N2CCc3ccccc32)c1 (configuration not stated)	KCNH2 3.1 block -77 (no result: MBNL1-CUG inh)
O=C(CCN1CCN(c2ccccc2)CC1)Nc1ccc(Cl)cc1	none
CCOc1ccc2nc(NC(=O)CSc3nc4ccccc4c(=O)n3Cc3ccco3)sc2c1	KCNH2 3.1 block -97, KCNH2 WT inh inconclusive
O=C(CN1C(=O)NC(c2ccccc2)(c2ccccc2)C1=O)N1CCN(c2ccccc2F)CC1	KCNH2 3.1 block -198 (no result: MBNL1-CUG inh)
COc1ccc(C(=O)NC(=S)Nc2ccc(N3CCCC3)cc2)cc1	KCNH2 3.1 block -89.2
Cc1ccc(N2CCN(/N=C/c3c(C)nn(-c4ccccc4)c3Cl)CC2)cc1	KCNH2 3.1 block -90 (no result: MBNL1-CUG inh, KCNH2 WT inh)
Cc1ccc(S(=O)(=O)NCCC2=CCCCC2)cc1	none (no result: MBNL1-CUG inh)
O=C(CN1CCCc2ccccc21)NC(=O)NCc1ccccc1	none
CN1CCN(CCc2nc3cc(NC(=O)COc4ccccc4)ccc3n2C)CC1	none
Cn1c(CCN2CCCCC2)nc2cc(NC(=O)COc3ccccc3)ccc21	KCNH2 3.1 block -86
Cc1ccc(S(=O)(=O)N2CCN(CC(=O)N/N=C\C(Cl)=C\c3ccccc3)CC2)cc1	KCNH2 3.1 block -197, KCNH2 WT inh -130
CC(=O)Nc1ccc(NC(=S)NC(=O)c2cc3ccccc3o2)cc1	none (no result: MBNL1-CUG inh)
Cc1occc1C(=O)N(C)CC1CCCN(CCc2ccccc2F)C1 (configuration not stated)	none
Cc1ccc(S(=O)(=O)N(C)C[C@@H]2Oc3ccc(NC(=O)CCC(F)(F)F)cc3CC(=O)N([C@@H](C)CO)C[C@@H]2C)cc1	none (no result: TRPV1 potentiator, TRPV1 agonist, MBNL1-CUG inh)
Cc1cccc(-c2nnc(SC(C)C(=O)N3CCOCC3)o2)c1 (configuration not stated)	none
COCCNC(=O)C(c1ccccc1)N(C(=O)Cn1nnc2ccccc21)c1cccnc1 (configuration not stated)	KCNH2 WT inh -197
O=C(C1CCCN(c2ncnc3c2nc2n3CCCCC2)C1)N1CCN(c2cccc(Cl)c2)CC1 (configuration not stated)	KCNH2 3.1 block -139
CCOc1ccccc1C1CC(=O)Nc2c1c(=O)n(C)c(=O)n2C (configuration not stated)	none
C[C@@H]1CN([C@@H](C)CO)C(=O)c2cc(Br)cnc2O[C@H]1CN(C)C(=O)Nc1ccc(F)cc1	none (no result: TRPV1 potentiator, TRPV1 agonist, MBNL1-CUG inh)
Cn1c(CCN2CCN(c3ccccn3)CC2)nc2cc(NS(=O)(=O)c3ccc(Cl)cc3)ccc21	KCNH2 3.1 block -104, KCNH2 WT inh -80
